In PubChem BioAssay AID1159580 (chemical genetic matrix, 2015) one finds normalized growth data, which are given here for four compounds.

The nature of this assay: chemical genetic growth profiling, strain panel (AID 1159580).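 Further: tested at 20 µM; growth read once vehicle control cultures reached saturation at 30 °C; 1 = growth at the plate median or of vehicle wells; lower values mean less growth of the strain.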 To be noted: S. cerevisiae deletion strains, growth OD.
Setting [1] is: locus YAL040C, strain CLN3, hits give low values.
The mark [2] stands for this setting: locus YMR307W, strain GAS1, hits give low values.
[3] abbreviates: locus YNL175C, strain NOP13, hits give low values.
The mark [4] stands for this setting: locus YNL197C, strain WHI3, hits give low values.
[5] abbreviates: locus YNL224C, strain SQS1, hits give low values.
Where [6] appears, read: locus YOR083W, strain WHI5 (second series), hits give low values.
[7] abbreviates: locus YAL013W, strain DEP1, hits give low values.
Setting [8] is: locus YBR229C, strain ROT2, hits give low values.
Setting [9] is: locus YDL101C, strain DUN1, hits give low values.
Where [10] appears, read: locus YDR150W, strain NUM1, hits give low values.
[11] abbreviates: locus YEL061C, strain CIN8, hits give low values.
[12] abbreviates: locus YGR078C, strain PAC10, hits give low values.
Where [13] appears, read: locus YHR030C, strain SLT2, hits give low values.
Where [14] appears, read: locus YHR087W, strain rtc3, hits give low values.
Where [15] appears, read: locus YJR043C, strain POL32, hits give low values.
The mark [16] stands for this setting: locus YJR075W, strain HOC1, hits give low values.
Where [17] appears, read: locus YLR039C, strain RIC1, hits give low values.
[18] abbreviates: locus YLR058C, strain SHM2 (second series), hits give low values.
[19] abbreviates: locus YLR085C, strain ARP6, hits give low values.
[20] abbreviates: locus YLR262C, strain YPT6, hits give low values.
Where [21] appears, read: locus YML094W, strain GIM5, hits give low values.
[22] abbreviates: locus YMR219W, strain ESC1, hits give low values.
Where [23] appears, read: locus YMR263W, strain SAP30, hits give low values.
Where [24] appears, read: locus YNL153C, strain GIM3, hits give low values.
Setting [25] is: locus YNL298W, strain CLA4 (second series), hits give low values.
Where [26] appears, read: locus YNL322C, strain KRE1, hits give low values.
[27] abbreviates: locus YNR030W, strain Alg12, hits give low values.
The mark [28] stands for this setting: locus YPL055C, strain LGE1, hits give low values.
[29] abbreviates: locus YPL241C, strain CIN2, hits give low values.
Setting [30] is: locus YPR135W, strain CTF4, hits give low values.

About 2,000 (36%) of roughly 5,500 compounds were called active. Another 18% or so got no clear call; they are omitted. This is one part of the list. Unmarked numbers belong to inactive results. No stated cut-off is given here; in the data, active means normalized growth mostly below about 0.91 (no sharp cut-off); inconclusive means no clear call, values can overlap the other calls; inactive means mostly above about 0.92.

For the compound `CC(C)(O)C1C2OC(=O)C1C1(O)CC3OC34C(=O)OC2C14C` (stereo not drawn) (tested in a mixture with another compound), the normalized growth under setting [1] was 0.454 (active); the normalized growth (locus YCL061C, strain MRC1 (second series), hits give low values) is 1.01; the normalized growth (locus YDR363W, strain ESC2, hits give low values) was 0.969; the normalized growth under setting [2] was 0.983; the normalized growth under setting [3] was 0.537 (active); the normalized growth under setting [4] was 1. Further, the normalized growth by setting is: under setting [5], 1; under setting [6], 0.502 (active).

For `Ic1ccc(I)s1`, the normalized growth by setting is: under setting [7], 1.03; under setting [8], 1; (locus YCL061C, strain MRC1, hits give low values) 1.03; under setting [9], 1.01; under setting [10], 1.02; under setting [11], 1.04. For the same compound, the normalized growth runs as follows: under setting [12], 1.02; under setting [13], 1.22; under setting [14], 1; (locus YJL187C, strain SWE1, hits give low values) 1.01; under setting [15], 1.04; under setting [16], 1.02. In addition, the normalized growth runs as follows: (locus YKL190W, strain CNB1, hits give low values) 1.01; under setting [17], 1.18; under setting [18], 0.999; under setting [19], 1.01; under setting [20], 1.16; under setting [21], 1.02. Further, the normalized growth runs as follows: under setting [22], 1.01; under setting [23], 1; under setting [2], 1.12; (locus YNL128W, strain TEP1, hits give low values) 1; under setting [24], 1.01; under setting [25], 1.04. Moreover, the normalized growth is, setting by setting: under setting [26], 1.01; under setting [27], 1.04; under setting [28], 1.03; under setting [29], 1.06; under setting [30], 1.11.

For the compound `O=C1O/C(=C/Br)CCC1c1cccc2ccccc12` (stereo not drawn), the normalized growth under setting [7] is 0.952; the normalized growth under setting [1] is 1; the normalized growth (locus YER002W, strain NOP16, hits give low values) was 1.01; the normalized growth under setting [23] is 0.989; the normalized growth under setting [24] was 0.6 (active); the normalized growth under setting [3] was 0.61 (active). Moreover, the normalized growth under setting [4] was 0.947; the normalized growth under setting [5] was 0.771 (active); the normalized growth under setting [6] was 0.775 (active); the normalized growth under setting [28] is 0.922; the normalized growth under setting [29] is 0.998.

As to `COc1cccc(OC)c1C(C)(O)C(OC)OC` (stereo not drawn), the normalized growth reads like this: under setting [7], 0.996; under setting [8], 0.989; under setting [9], 0.999; under setting [10], 1.02; under setting [11], 1.01; under setting [12], 1. Also, the normalized growth under setting [13] is 1.05; the normalized growth under setting [14] is 1.03; the normalized growth under setting [15] was 1.01; the normalized growth under setting [16] was 1; the normalized growth under setting [17] was 1.02; the normalized growth under setting [18] is 1.02. The normalized growth is 1.03 under setting [19]; 1.01 under setting [20]; 0.997 under setting [21]; 1 under setting [22]; 0.941 under setting [23]; 0.98 under setting [2]. In addition, the normalized growth under setting [24] was 0.994; the normalized growth under setting [25] was 1.05; the normalized growth under setting [26] is 1.01; the normalized growth under setting [27] was 1.02; the normalized growth under setting [28] is 1.03; the normalized growth under setting [29] is 1.02. For the same compound, the normalized growth under setting [30] is 1.09.
